Mtb UGM inh = M. tuberculosis UGM enzyme inhibitors, primary screen, biochemical, fluorescence polarization, single point; AID 504406, 2011; actives 0.06% (n = 320,000); UDP-galactopyranose mutase (Mycobacterium tuberculosis (strain ATCC 25618 / H37Rv)), …; inhibition, % at 10 µM; purified UGM, fluorescence polarization probe displacement; in the data active = inhibition above about 10%, passing the limit was not always enough; inconclusive = no clear call, values can overlap the other calls
PrP 5UTR inh = inhibition of PrP 5' UTR reporter expression; cell-based PrP 5' UTR mRNA reporter, plate reader; inhibition, % (no concentration beside the values); actives 0.35% (n = 340,000); AID 488862, 2010; in the data active = inhibition above about 52%; also: 0 = median of the neutral control wells
TcdB inh = TcdB glycohydrolase inhibitors, primary screen, biochemical, single point, plate reader | Toxin B (Clostridioides difficile), P18177 | TcdB glycohydrolase enzymatic assay | inhibition, % at 9.99 µM | actives 0.24% (n = 350,000) | AID 652162, 2013; in the data active = inhibition above about 10%
Yp Topo-I inh = Yersinia pestis topoisomerase I inhibitors, primary screen, biochemical, cleavage product accumulation, plate reader, single point. DNA topoisomerase I (Yersinia pestis CO92). Y. pestis Topo-I cleavage product accumulation. activity, % at 10 µM. actives 0.064% (n = 360,000); in the data active = activity above about 50%, passing the limit was not always enough; inconclusive = no clear call, values can overlap the other calls
BH1578 lux ind = inducers of Vibrio cholerae quorum light production without autoinducers, primary screen, BH1578 luxS cqsA deficient, single point. V. cholerae BH1578 lux reporter, luminescence, 6 h. AID 588436, 2011. activation, % at 18.7 µM. actives 0.16% (n = 350,000); in the data active = activation mostly above about 9.7%, no sharp cut-off; inconclusive = no clear call, values can overlap the other calls; inactive = mostly below about 3.7%
PrP UTR cherry = prion 5' UTR mRNA inhibition, cherry-pick retest; actives 48% (n = 1,100); cell-based prion protein 5' UTR reporter, plate reader; inhibition, % at 2.5 µM; shares compounds with PrP 5UTR inh; AID 504592, 2011; in the data active = inhibition above about 54%; inconclusive = no clear call, values can overlap the other calls
* = called active by the depositor; i = inactive; ? = inconclusive; . = no result given. Only some compounds are listed: those with a hit (about 0.65% of all), similar ones and a draw of the others.

SMILES | Mtb UGM inh | PrP 5UTR inh | TcdB inh | Yp Topo-I inh | BH1578 lux ind | PrP UTR cherry
CC1CCC/C=C/C2CC(O)CC2C(O)/C=C/C(=O)O1 (stereo not given) | 0 | 83* | . | -3 | 1 | 88*
C[C@@H]1CN([C@H](C)CO)C(=O)c2cc(C3=CCCC3)cnc2O[C@@H]1CN(C)C(=O)c1cccnc1 | . | . | 0 | . | . | .
COc1ccc(CN(C)C[C@@H]2Oc3ccc(NS(=O)(=O)c4ccccc4)cc3C(=O)N([C@H](C)CO)C[C@H]2C)cc1 | . | . | 0 | . | . | .
CC(C)[C@H](NC(=O)c1cccc(S(=O)(=O)N2CCCC2)c1)c1nc2ccccc2[nH]1 | 3 | -20 | . | 4 | . | .
CN1CCN(c2ccc(S(C)(=O)=O)cc2[N+](=O)[O-])CC1 | 2 | -25 | 1 | 0 | -1 | .
O=C(Nc1ccc(-c2nc3ccccc3s2)cc1)C1=COCCO1 | 1 | 73* | . | -9 | i | 66*
Cc1c(C(=O)OCC(C)C)[nH]c2c1C(=O)CC(c1ccco1)C2 (stereo not given) | -1 | 70* | 1 | -7 | 0 | 85*
COc1ccc(OC)c(S(=O)(=O)N2CCC(C(=O)N3CCCC3)CC2)c1 | 0 | -9 | -2 | 4 | 0 | .
CC(=O)N/C(=C\c1ccccc1)C(=O)OCc1ccccc1 | 1 | 72* | 1 | -2 | -1 | -22
CC1=CC2OC3CC4OC(=O)C=CC=CC(C(C)O)OCC(O)C5(C)OC5C(=O)OCC2(CC1O)C4(C)C31CO1 (stereo not given) | . | 94* | 3 | -1 | i | 93*
O=c1oc2ccccc2cc1-c1cn2ccccc2n1 | -2 | 81* | 0 | 0 | 0 | ?
O=C(Nc1nc2cc3c(cc2s1)OCCO3)c1ccco1 | 0 | 78* | 0 | -2 | i | 81*
Cc1ccc(CCC(=O)Nc2ncc(Cc3cccc(Cl)c3Cl)s2)o1 | 4 | 53* | 1 | 3 | 0 | 89*
CO[C@H]1CN(C)C(=O)c2ccc(NC(=O)C3CC3)cc2OC[C@H](C)N(C(=O)NC(C)C)C[C@@H]1C | . | . | 0 | . | . | .
CN1C(=O)c2cc(NC(=O)c3ccc(F)cc3)ccc2OC[C@H]2O[C@@H](CC(=O)NCC3CCCCC3)CC[C@H]21 | . | . | -1 | . | . | .
Cc1nc(SCC(=O)Nc2nccs2)c(C#N)c(C)c1C | 1 | 71* | -1 | -4 | 0 | 69*
COc1ccc(/C=N/NC(=O)c2[nH]c3ccc(Br)cc3c2-c2ccccc2)cc1 | -4 | 68* | . | 14 | i | 81*
O=C(Nc1ccc(COc2ccccc2)cc1)Oc1ccccc1N1CCOCC1 | -4 | 59* | 3 | 1 | i | 32
CC(C)C[C@H]1CNC(=S)N1C[C@H]1CCCN1C[C@H](Cc1ccccc1)N1C[C@H](Cc2ccc(O)cc2)N(CC2CCCCC2)C1=S | . | . | 0 | . | . | .
Cc1ccc2oc(/N=C(\N)NC(=O)C3CC3)nc2c1 | -1 | -34 | 0 | 2 | 0 | .
CCOC(=O)C1=CN(Cc2ccco2)S(=O)(=O)N(C)C1c1ccc2ccccc2c1 (stereo not given) | . | 55* | 0 | 6 | -2 | -7
COCCCn1c(=NC(=O)c2ccccc2)c(C#N)cc2c(=O)n3cccc(C)c3nc21 | 9 | 66* | 0 | 8 | 2 | -17
Cc1cc(C(=O)COC(=O)CC2Sc3ccccc3NC2=O)c(C)n1-c1cccc(C(F)(F)F)c1 (stereo not given) | 1 | -32 | 2 | 44 | 0 | .
CC(=O)Nc1ccc(N(C(=O)c2ccco2)C(C(=O)NC2CCCCC2)c2ccccc2)cc1 (stereo not given) | 2 | -25 | 0 | 4 | 0 | .
CO[C@H]1CN(C)C(=O)c2ccc(NS(=O)(=O)CC(F)(F)F)cc2OC[C@H](C)N(C)C[C@H]1C | . | . | -1 | . | . | .
SMILES | Mtb UGM inh | PrP 5UTR inh | TcdB inh | Yp Topo-I inh | BH1578 lux ind | PrP UTR cherry
Cc1ccc(C(C)C)c(OCc2ccc(C(=O)N/N=C/c3cccc(O)c3O)cc2)c1 | 2 | 62* | 1 | 3 | 0 | 65*
O=C(NN1C(=O)C2C3C=CC(C4CC34)C2C1=O)c1ccc(Br)cc1 (stereo not given) | -2 | 58* | 1 | 3 | -1 | 68*
Cc1ccc(C)c(N2CCN(C(c3ccccc3)c3nnnn3C(C)(C)C)CC2)c1 (stereo not given) | . | . | -4 | . | . | .
COc1ccc(NS(=O)(=O)c2cccc(C(=O)NNC(=O)CNC(=O)c3ccco3)c2)cc1 | -2 | 2 | -1 | 9 | -1 | .
C[C@H](CO)N1C[C@H](C)[C@H](CN(C)S(=O)(=O)c2ccc(Cl)cc2)OCCCC[C@H](C)Oc2ccc(NC(=O)c3ccccc3)cc2C1=O | . | . | 0 | . | . | .
O=C(C[C@H]1C[C@@H]2c3cc(NC(=O)NC4CCCC4)ccc3O[C@@H]2[C@H](CO)O1)NCc1ccccn1 | . | . | -1 | . | . | .
O=C(CSCc1nc2ccccc2[nH]1)Nc1ccccc1 | -1 | 78* | . | -5 | 1 | -5
CCN1C/C(=C\c2cccc([N+](=O)[O-])c2)C(=O)/C(=C/c2cccc([N+](=O)[O-])c2)C1 | . | 63* | -4 | -5 | 0 | 61*
CC(=O)O[C@H]1C[C@@H]2OC3C=C(C)CCC3(C)[C@@]1(C)[C@@]21CO1 (stereo not given in full) | . | 72* | 1 | 12 | i | 59*
CCS(=O)(=O)N[C@H]1CC[C@@H](CC(=O)NCc2ccc(Cl)cc2)O[C@@H]1CO | . | . | 0 | . | . | .
C[C@@H]1CCCCO[C@@H](CN(C)C(=O)Nc2ccccc2)[C@H](C)CN([C@H](C)CO)C(=O)c2cc(NC(=O)Nc3ccc(F)cc3)ccc2O1 | . | . | 0 | . | . | .
CCC(C)(C)c1ccc(Oc2ccc(N)cc2)cc1 | . | 87* | 0 | 24 | i | 88*
CCOc1ccc(C(=O)c2cc([N+](=O)[O-])ccc2N2CCOCC2)cc1 | 2 | 58* | 1 | 5 | 0 | 72*
C/C=C/c1ccc2c(c1)O[C@@H](CN(C)C(=O)NC(C)C)[C@H](C)CN([C@@H](C)CO)S2(=O)=O | . | . | 0 | . | . | .
COc1ccc2cc(C(N)=O)/c(=N\NC(=O)c3ccccc3)oc2c1 | 2 | 53* | -1 | 1 | 1 | 19
CC(C)(C)c1ccc(C(=O)O/N=C(\N)c2ccccn2)cc1 | 1 | 77* | 1 | 16 | 0 | 75*
CCOc1ccc2ccccc2c1/C=N/NC(=O)c1cc(C)[nH]n1 | -1 | 4 | 7 | -5 | 0 | .
COc1ccc(/C=N/NC(=O)c2cc3c(OC)ccc(OC)c3[nH]2)cc1O | -1 | 60* | -1 | -32 | -2 | 78*
COc1cc(/C=N/n2c(-c3ccccc3)n[nH]c2=S)cc(OC)c1O | -1 | -48 | -1 | -1 | 2 | .
CCOC(=O)c1cnc(Nc2nc3ccccc3o2)nc1C | -1 | 65* | . | 3 | i | 70*
